We go through 69 sequences from PubChem BioAssay AID1347426 (Functional Genomics Laboratory (NCATS/FGL), 2020).

In all, about 31,000 sequences went through this assay and about 1,400 (4.5%) were called active. The entries come from a sample that favours actives as a whole. Values without a mark were called inactive.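 The calls were made as follows: active = median seed-adjusted z-score above 1 or below -1; inactive = the rest.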

The nature of the assay: Novel Modifiers of Survival Motor Neuron (SMN) Protein: Gene Identification via Genome-wide siRNA Screen. Particulars: HEK293T SMN2-luciferase reporter, siRNA knockdown, 72 h; actives lie on both sides. An excerpt: Spinal muscular atrophy (SMA) is the most common neuromuscular autosomal recessive disorder and one of the leading genetic causes of infant death. SMA results from mutations inducing loss of function or deletion in the survival of motor neuron-1 gene (SMN1), leading to deficiency of the survival motor neuron (SMN) protein. Although a second nearly identical gene, SMN2, is retained in humans, its expression primarily produces an aberrantly spliced isoform that is largely unstable and quickly degraded. We performed a genome-wide RNAi screen using a cell-based reporter assay to identify genes and pathways that modulate SMN protein stability. The screen identified over 200 genes that led to the greatest increase or decrease in luciferase expression.
Using HEK293T cells stably expressing a luciferase reporter that combines the promoter and splicing based cassettes in tandem with the major portion of the native SMN2 cDNA with luciferase, we performed a genome-wide RNAi screen to identify modulators of SMN protein levels. Luciferase is expressed when full-length SMN protein is generated with luminescence signal proportional to SMN protein levels. Our luciferase-based reporter assay was used to screen Ambion Silencer Select Human Druggable Genome siRNA library (10418 genes, 3 unique siRNAs per gene) using lipid-based reverse transfection.
Briefly, 1 pmol of each siRNA was spotted to a well of a 384-well plate (Corning, Corning, NY) and 20 microL of serum-free DMEM containing […] of Lipofectamine RNAiMax (Life Technologies, Carlsbad, CA) was then added to each well. Transfected cells were maintained at 37 degrees C in 5% CO2 for 72 hours, 20 microL of ONE-Glo Reagent (Promega) was added to wells for luciferase quantification. Raw luminescence reads were normalized to Ambion(R) Silencer(R) Negative Control #2 siRNA, then log10 transformed. A robust statistical measure of median absolute deviation (MAD) to standardize siRNA activities from each screen. Common Seed Analysis was used to help prioritize clean hits as opposed to those appearing to arise from seed based off-target effects. Candidate modulators were defined as the genes having a MAD score greater than 1.0 or less than -1.0.
Background: A reporter such as luciferase makes a cellular process visible.
For the sequence GGUUCUAGCUGUCAACAUUTT against AP1G2, the median seed-adjusted z-score was 0.0657. Turning to GAAAAAGGGUCACCAGAAATT against TSG101, the median seed-adjusted z-score was 1.48 (active). In the case of GGCGACAGAUGUGAAAGAATT against LDLR it was -0.142; in that of CGCUCCUUGUCAAAAGAAATT against KCNS3, 0.103. In the case of CGAUUCACCAGGAACGACATT against ZBTB7B it was -0.242; in that of GGAUUUGGAGUAGAUCAAUTT against TIAL1, -0.985.

For ACACCUACAUGAUGACGCATT against EVX2, the median seed-adjusted z-score was 0.181. In the case of CGGACAUUCGUGCAAAGAATT against PRPF6 it was -1.06 (active); in that of GGAGUUACUCCAUUAACUATT against JARID1C, 0.372; in that of GGAGCAGUCACUUACAGAATT against PINK1, 0.192. In the case of GUCUUAGAAUGUGAACGUATT against CCNL1 it was -1.26 (active); in that of CACAUUAAAGUGUAAAGAATT against PIP3-E, 0.676. To CUGCCUACGUGAACUGGAUTT against TPSG1 belongs 0; to GGAUGUGGUUUAUUAUACATT against SLC16A9, 0.125. For AAGAGAUUUUUGUAACUGATT against BCL2L14, the median seed-adjusted z-score is -0.859. In the case of CAAUUACGAAUAGAAUUGATT against WEE1 it was -4.05 (active). To AGGGCUUGUUUGACAACUUTT against CHTF18 belongs 0.371. In the case of CGUCAGCUAUGUAAUGUUUTT against SLC22A7 it was -0.387; in that of GCUCAUUGUACAUCUCAGATT against ZNF26, 0. Take CACUAGAUCGCGAUAAUAATT against DDB1: the median seed-adjusted z-score was 0.231. In the case of GGACUCCCAUCAGUUCCUATT against MFSD4 it was -1.89 (active); in that of AGAUAAGAAUCGCAUGACATT against ARHGAP9, 0. In the case of CGAUUAUUGUGAGCCUAAUTT against JAG1 it was -0.32; in that of CGAUGUUGGUUAUGAGAGATT against ACTR3, -0.7. To GGAGAUCUGCUACUAAACATT against PSMD6 belongs -1.03 (active). On to GAGCAGAUCGAGAUCAAAATT against EVI5L, for which the median seed-adjusted z-score is 0.0497. On to CCAGCAAUGAGAAAAAUCUTT against HOXA2, for which the median seed-adjusted z-score was 0.335. Turning to CAUCAAACCUGGGAACAAATT against ZNF225, the median seed-adjusted z-score was 0.0761. With GGAGUUUCCAGAUCUCAAATT against LGR6, the median seed-adjusted z-score was 0.237. On to GGAAGACAAUUGCUAAGGUTT against TRO, for which the median seed-adjusted z-score is 2.04 (active). On to GCUCUUCGAGAGAACCUGUTT against TUBG1, for which the median seed-adjusted z-score is 0.618. Take GAACCUCUCUGAAACUGCUTT against PBLD: the median seed-adjusted z-score is -0.0809. To GGACUCACCAAAUAGAUCATT against ZNF818 belongs -0.223; to CAUCUUCAGUCUGUACAAATT against KIR2DL5B, 1.72 (active). In the case of GAACUCAUCAAAAUGCACATT against KLF15 it was -0.45; in that of GACUGAUCCCUCUACUUCATT against SNTG1, 0.167; in that of GAAUGUAUCAGCUACCGAUTT against HYAL4, -0.236.

Consider CCGUAUUUCUAGUUCCCUUTT against ZNF442, for which the median seed-adjusted z-score is 1.06 (active). To AGGUAGAAUGGACAAGUGATT against PPP1R11 belongs -0.498; to GCAUACGCAGGAUCCUGGATT against KRT34, 0.124; to GCUCGUGAUUGAUGCUGCATT against NGB, 0. To CUGAUAAAGUGGGUCAACATT against TNFRSF10B belongs 0.064; to GCAUCCGAGAUGUGACUAATT against DIS3, 0.266. ACGUGGAGCUCUUAGACAATT against AP1S1: the median seed-adjusted z-score was -1.04 (active). Consider UGAUGAACUCGGAAAUGCATT against PPAPDC1A, for which the median seed-adjusted z-score was 0.634. Consider GCAUUUGCAAUGAAGGCUATT against DNER, for which the median seed-adjusted z-score was -0.316.

Consider GUACAUAGAUUCUAGGCAATT against FOXJ3, for which the median seed-adjusted z-score is -0.155. Take CCUCAACUCUAAAUACUCATT against ZNF716: the median seed-adjusted z-score was 0. Regarding CAGGUUUUCUACAACAACATT against ABCA2, the median seed-adjusted z-score was -1.18 (active). To GCACGUACUUGAUUCAGCATT against ZNF34 belongs 0.0391; to GGUUUUUGCUGGACAAACATT against PPP2R3C, 0.295; to CAGUCACUGCACUACAGAATT against ATF7, 0.903. In the case of GGCUAUGAUCAAAUCCUUATT against SLC17A4 it was 0.262. With CUCCCUCGGUUAUAAAGAUTT against SLC4A5, the median seed-adjusted z-score is 1.3 (active). Regarding AGCCUGCGGUUUUCUGUAUTT against SYT12, the median seed-adjusted z-score was -0.329.

For GGAGCUCUGUUGUGGAGAATT against FCGRT, the median seed-adjusted z-score is -0.00396. To CUUCCUUCGUCUUCACCUATT against FOS belongs 0.343; to GGACCAGUCUGCCUAUGUATT against NXF5, -0.396. Take GGUGCUCUCGGUUGCACAATT against U2AF1: the median seed-adjusted z-score is 2.08 (active). Turning to CAACAGCGAUUUGAUGGAATT against ERO1L, the median seed-adjusted z-score was -0.251.

GCAUCGAAUUUGCAGAACATT against PNN: the median seed-adjusted z-score is 1.29 (active). Take GGUCUGUUCUGCAAGCACATT against PARVG: the median seed-adjusted z-score was 0.321. With GAACCAAGAUCAUUAUGCATT against DNAJC2, the median seed-adjusted z-score is -0.0357.

On to CAUCCAGCAUACAAAAGAATT against FCRL3, for which the median seed-adjusted z-score was -0.642.

For the sequence GUCUAUGAAUUGGACAAGATT against PGAM1, the median seed-adjusted z-score was -0.234. In the case of GCUUCUCACGAGAUUGAAATT against SCARA3 it was -0.05; in that of UCUUCACCGUGUGCCUAGATT against CRAT, -1.42 (active); in that of GGUUCACUUUGAUAGUACUTT against CLCA4, 0.186. To GGCUGUACAUCUGGACCAATT against NFKBIE belongs -0.452.
